Experimental data taken from PubChem BioAssay AID1035475 (Broad Institute, 2014).
Entries with a potency or affinity are not part of this list. Results filed as inconclusive are left out. Activity calls are given as the source filed them.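 The calls were made as follows: active = fluorescent signal drops by 40% or more, counted as a hit; inconclusive = no clear call, values can overlap the other calls; inactive = the rest, including any activity in the opposite direction.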

Test: blockers of FN fibrillogenesis by fibroblasts – AH1F cells, Alexa488-FN fluorescence, cherry-picks, dose response (AID 1035475);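 also: AH1F fibroblasts incorporating labeled fibronectin into their extracellular matrix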

In the case of `C=C1C(=O)O[C@@H]2C[C@@H](C)[C@@H]3C=CC(=O)[C@@]3(C)[C@@H](O)[C@H]12`, the outcome is reported as “inactive”.
